Source: PubChem BioAssay
Activity calls are given as the source filed them. Unless noted, no rule for the calls is given here.

Columns and labels:
[1] = system: XIP peptide (Xip251-270) binding; test: XIP fragment 251-270 binding compounds – biochemical, small-molecule microarray, fluorescence 635/667 nm, 0.1 µg/mL protein, primary screen (AID 1182); settings: fluorescent protein binding, 635 nm, higher = more signal, called active from +8 up or from −8 down
XIP peptide (Xip251-270) = test: compounds binding XIP fragment 251-270 – biochemical, small-molecule microarray, fluorescence 635/667 nm, 0.5 µg/mL protein, primary screen (AID 1183); settings: fluorescence 635 nm, higher = more signal
[2] = blood-stage malaria parasite viability loss – strain 3D7, DAPI fluorescence, 100 nL, primary screen (AID 1184);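 also: parasites grown inside human red blood cells in medium with human serum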; settings: P. falciparum 3D7 growth, 3 d, higher = more signal
[3] = biological target: Homeobox protein Hox-A13 (Mus musculus) (UniProt Q62424); test: disruptors of Hoxa13 oligonucleotide interaction – biochemical, fluorescence polarization, labeled oligonucleotide, primary screen (AID 1185); settings: Hoxa13:DNA binding, 15 min, higher = more signal, called active from +8 up or from −8 down
[4] = blockers of DNA damage checkpoint Chk1 activation – imaging, HeLa, hydroxyurea, phospho-Chk1 antibody, percent positive cells, primary screen (AID 1186); settings: hydroxyurea-induced phospho-Chk1 immunofluorescence imaging, higher = more signal
[5] = blockers of DNA damage checkpoint Chk1 activation – imaging, HeLa, hydroxyurea, phospho-Chk1 nuclear intensity, primary screen (AID 1187); settings: hydroxyurea-induced phospho-Chk1 immunofluorescence imaging, higher = more signal

Chain of Homeobox protein Hox-A13 (Mus musculus) (Q62424 whole entry, looked up): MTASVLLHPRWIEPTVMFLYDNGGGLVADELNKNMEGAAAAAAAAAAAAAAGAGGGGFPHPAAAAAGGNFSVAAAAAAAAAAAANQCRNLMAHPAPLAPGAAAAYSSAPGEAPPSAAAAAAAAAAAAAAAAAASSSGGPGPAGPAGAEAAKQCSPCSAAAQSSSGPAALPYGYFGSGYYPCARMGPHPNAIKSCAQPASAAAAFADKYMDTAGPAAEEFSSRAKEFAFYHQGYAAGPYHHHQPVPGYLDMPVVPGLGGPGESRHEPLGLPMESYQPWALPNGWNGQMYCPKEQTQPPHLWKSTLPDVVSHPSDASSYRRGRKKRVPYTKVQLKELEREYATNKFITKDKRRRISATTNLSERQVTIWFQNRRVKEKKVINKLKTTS

SMILES | composite z-score [1] | composite z-score (XIP peptide (Xip251-270)) | z-score [2] | z-score [3] | z-score [4] | z-score [5]
COCC(=C=CC[C@H](O)c1ccccc1OCCO)C[C@H](O)COCc1ccccc1 | 0.195 (inactive) | 0.148 | -1.77 | -4.37 (inactive) | 0.141 (inactive) | 0.058 (inactive)
CN(C)CCCCNC(=O)[C@H]1C[C@H]2C(=O)NCC(=O)N2[C@H]1c1ccc(O)cc1 | 0.372 (inactive) | 0.815 | 0.185 | -4.67 (inactive) | -0.15 (inactive) | -0.186 (inactive)
C=CCC(OC(C)=O)[C@@H]1[C@@H](N(Cc2cccc3ccccc23)C(=O)Cc2ccc(OC)cc2)c2cc(OCCCO)ccc2N1C(=O)c1ccc2ccccc2c1 (stereo partly specified) | -0.129 (inactive) | 0.174 | -2.64 | -2.33 (inactive) | -0.325 (inactive) | -0.0189 (inactive)
Cc1ccc(F)cc1S(=O)(=O)N[C@H]1CCN(Cc2ccc(OC(C)C)cc2)C1 | 0.479 (inactive) | 0.338 | 0.646 | -5.72 (inactive) | -0.0604 (inactive) | 0.581 (inactive)
COC(=O)[C@@]1(Cc2ccccc2)[C@H]2c3cc(C(=O)N4CCCC4)n(Cc4ccc(OC)c(OC)c4)c3C[C@H]2CN1C(=O)c1ccccc1 | 0.633 (inactive) | 0.0643 | -1.32 | -4.87 (inactive) | 0.243 (inactive) | 0.282 (inactive)
CCOC(=O)C1=CCC(c2cc3ccccc3[nH]2)N(CCN2CC(C(=O)OCC)=CCC2c2cc3ccccc3[nH]2)C1 (stereo unspecified) | 0.401 (inactive) | 0.737 | -1.51 | -3.81 (inactive) | -0.852 (inactive) | -0.497 (inactive)
CCOC(=O)C[C@H]1[C@H](OC(=O)c2ccccc2-c2ccccc2)[C@@H](NC(=O)C2CCCCC2)c2cc(OCCCO)ccc2N1C(=O)c1ccc2ccccc2n1 | 0.181 (inactive) | 0.727 | 0.433 | -3.33 (inactive) | 0.0664 (inactive) | -0.108 (inactive)
CC1CC/C=C\[C@H]2OC34C=CCN(c5ccc6ccccc6c5)C(=O)[C@H]3N(C(C)CO)C(=O)[C@@H]4C2C(=O)O1 (stereo partly specified) | -0.0371 (inactive) | -0.691 | -0.338 | -4.97 (inactive) | 0.0352 (inactive) | -0.228 (inactive)
C=CCC(OC(C)=O)[C@@H]1[C@@H](N(Cc2ccc(-c3ccccc3)cc2)C(=O)c2cccc3ccccc23)c2cc(OCCCO)ccc2N1C(=O)Cc1ccc(OC)cc1 (stereo partly specified) | 0.15 (inactive) | -0.686 | -1.38 | -1.88 (inactive) | -0.066 (inactive) | 0.0017 (inactive)
O=C1O[C@H](Cc2ccccc2)[C@@H]2[C@H]3C=CCCC=C3CN2[C@H]1Cc1ccc(O)cc1 | 0.127 (inactive) | -0.61 | -0.947 | -9.53 (active) | 0.167 (inactive) | -0.122 (inactive)
CC(C)OC(=O)CC(=O)CC(O)c1cccc([N+](=O)[O-])c1 (stereo unspecified) | 0.52 (inactive) | 0.089 | -0.165 | -0.516 (inactive) | -0.242 (inactive) | -0.299 (inactive)
CC(C)c1nc2cc(Br)ccc2c(=O)o1 | 0.697 (inactive) | 0.355 | -0.795 | -0.27 (inactive) | -0.0165 (inactive) | 0.0785 (inactive)
CCOC(=O)C1=CC[C@@H](c2ccc(OC)cc2)N(S(=O)(=O)c2ccc(C)cc2)[C@H]1CC | 0.441 (inactive) | 0.463 | -2.03 | -0.507 (inactive) | -0.819 (inactive) | -0.599 (inactive)
COC(=O)[C@@]1(Cc2ccc(F)cc2)[C@H]2c3cc(C(=O)N(C)C)n(CCc4ccc(O)c(O)c4)c3C[C@H]2CN1C(=O)c1ccccc1 | -0.574 (inactive) | 0.162 | 0.162 | -3.03 (inactive) | -0.361 (inactive) | 0.0787 (inactive)
O=C1O[C@H](c2ccccc2)[C@H](c2ccccc2)N2[C@H]1[C@@H](C(=O)N1CCN(c3ncccn3)CC1)[C@]1(C(=O)Nc3ccc(C#CCCO)cc31)[C@H]2c1ccc(O)cc1 | -0.224 (inactive) | 0.726 | -0.707 | -2.81 (inactive) | -0.114 (inactive) | -0.212 (inactive)
Cc1ccc(S[C@]2(C(=O)NCCCN(C)C)CC(=O)N(C3Cc4ccccc4C3)[C@@H]2c2ccc(CO)cc2I)cc1 | -0.261 (inactive) | 0.315 | -0.235 | -3.61 (inactive) | 0.721 (inactive) | 0.848 (inactive)
CN(C)CCCC[C@@H]1NC(=O)[C@@H]2C[C@H](C(=O)NCCCCCN)[C@H](c3cccc(OCCO)c3)N2C1=O | 1.14 (inactive) | 0.898 | -0.0568 | -1.29 (inactive) | -0.523 (inactive) | 0.0431 (inactive)
COC(=O)[C@@]1(Cc2ccc(F)cc2)[C@H]2c3cc(C(=O)N(C)C)n(C)c3C[C@H]2CN1C(=O)c1ccccc1 | -0.0622 (inactive) | -0.153 | 0.386 | -7.29 (inactive) | 0.707 (inactive) | 0.633 (inactive)
COCCOC(=O)N1C(=O)[C@@]2(c3cc(C#CC4(O)CCCCCC4)ccc31)[C@H](c1ccc(O)cc1)N1[C@H](c3ccccc3)[C@H](c3ccccc3)OC(=O)[C@H]1[C@@H]2C(=O)N1CCCCCCC1 | 0.265 (inactive) | 0.747 | -1.74 | 0.0885 (inactive) | -0.0596 (inactive) | 0.244 (inactive)
COCCOC(=O)N1C(=O)[C@@]2(c3cc(C#CCC(C(=O)OC)C(=O)OC)ccc31)[C@H](C(N)=O)[C@H]1C(=O)O[C@H](c3ccccc3)[C@H](c3ccccc3)N1[C@@H]2c1ccc(O)cc1 | 0.896 (inactive) | 0.77 | -2.1 | 0.218 (inactive) | -0.0553 (inactive) | 0.0543 (inactive)
CC(C)NC(=O)[C@@H]1c2ccccc2C(=O)N(Cc2ccccc2C(F)(F)F)[C@H]1c1ccc(CO)cc1 | 0.483 (inactive) | 0.78 | -0.276 | -3.17 (inactive) | 0.41 (inactive) | 0.405 (inactive)
O=C1C=C(c2ccccc2)C(=O)C2=C1CC([C@H]1Oc3ccccc3S(=O)(=O)N3CCC[C@@H]13)=CC2 | -0.0015 (inactive) | -0.0733 | -3.16 | -3.85 (inactive) | 0.079 (inactive) | 0.334 (inactive)
C=CCN1C(=O)[C@@]2(O[C@@H](CCn3cc([C@H](O)c4ccccc4)nn3)[C@H]([Si](C)(C)c3ccc(OC)cc3)[C@H]2C)c2cc(N3C(=O)c4cccc5cccc3c45)ccc21 | 0.185 (inactive) | 0.21 | -0.816 | -3.29 (inactive) | -0.0586 (inactive) | 0.311 (inactive)
COC(=O)c1cccc([C@H]2OC(=CC(=O)OC(C)C)C[C@@H](c3cccc(C(=O)OC)c3)O2)c1 | 0.308 (inactive) | 0.713 | -0.832 | -4.13 (inactive) | -0.504 (inactive) | -1.39 (inactive)
CC1CC/C=C\[C@H]2OC34C=CCN(Cn5nnc6ccccc65)C(=O)[C@H]3N(CCCCCCO)C(=O)[C@@H]4C2C(=O)O1 (stereo partly specified) | 0.0152 (inactive) | 0.217 | 0.21 | -3.02 (inactive) | -0.481 (inactive) | -0.521 (inactive)
COc1ccc([Si](C)(C)[C@H]2[C@H](CC(=O)N3Cc4ccccc4C[C@H]3CO)O[C@@]3(C(=O)N(c4ccccc4)c4ccccc43)[C@@H]2C)cc1 | 0.065 (inactive) | 0.765 | -2.01 | -5.4 (inactive) | -0.447 (inactive) | -0.786 (inactive)
